Laboratory results from PubChem BioAssay (Tox21).
Results filed as inconclusive are left out. A call without a number means that no potency is given here. Calls of active or inactive are those of the source. Calls follow the shape of the dose curve; as a rule, active = well fitted cell-killing curve with a large enough effect in the repeat runs; inconclusive = weak or mixed curves, or effect the other way; inactive = flat fitted curve, though single readings scatter.

Assays:
[1] = cAMP Responsive Elements (CRE) small molecule antagonists, cell-based qHTS assay: qHTS cell viability counter screen (AID 2060913); conditions: CRE-bla HEK293T viability, CellTiter-Glo luminescence, 5 h; series mostly up to 92.4 µM; also: nearly all actives have a fitted effect of over 40% in size; also: potency is read from the fitted curve at half-maximal effect
Outline: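 Steps: cells plated and held 18 hrs at 37 C/5% CO2; compounds and NKH477 (0.25 uM final) added; 3 hrs incubation; reporter substrate read; CellTiter-Glo added to measure cytotoxicity by luminescence.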

[2] = cAMP Responsive Elements (CRE) small molecule agonists, cell-based qHTS assay: qHTS cell viability counter screen (AID 2060914); conditions: CRE-bla HEK293T viability, CellTiter-Glo luminescence, 5 h; series mostly up to 92.4 µM;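 also: viability read after 3 h of compound exposure; nearly all actives have a fitted effect of over 50% in size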
Outline: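 CRE-bla HEK293T cells in 10% dialyzed FBS medium were exposed to compounds for 3 h at 37C after 18 h plating. CellTiter-Glo was then added in the same wells, and luminescence was read after 30 min at room temperature.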

SMILES | Potency [1] | Potency [2]
C[C@H]1[C@H](c2ccc(Cl)cc2)SC(=O)N1C(=O)NC1CCCCC1 | inactive | inactive
Fc1cccc(Cl)c1CCl | inactive | inactive
COC(=O)Nc1cccc(OC(=O)Nc2cccc(C)c2)c1 | inactive | inactive
CCOP(=O)(OCC)OP(=O)(OCC)OCC | inactive | inactive
CCOC(=O)C(Cl)Cc1cc(-n2nc(C)n(C(F)F)c2=O)c(F)cc1Cl (stereo unspecified) | inactive | inactive
CCc1ccccc1C | inactive | inactive
CCOP(=S)(Oc1ccc([N+](=O)[O-])cc1)c1ccccc1 (stereo unspecified) | inactive | inactive
Oc1ccc(Cl)c(Cl)c1 | inactive | inactive
CCNC(=O)NC(=O)/C(C#N)=N/OC | inactive | inactive
CC(=O)CCc1ccc2c(c1)OCO2 | inactive | inactive
C[C@]12CC[C@H](O)CC1=CC[C@@H]1[C@@H]2CC[C@]2(C)C(=O)CC[C@@H]12 | inactive | inactive
C=C(Cl)Cl | inactive | inactive
O=C(O)C1C2CCC(O2)C1C(=O)O (stereo unspecified) | inactive | inactive
CC(C)Nc1ccc(Nc2ccccc2)cc1 | 50.8 µM (active) | inactive
O=S(=O)(C(Cl)(Cl)Cl)C(Cl)(Cl)Cl | inactive | inactive
ClC1=C(Cl)[C@]2(Cl)[C@@H]3[C@@H](Cl)[C@@H](Cl)C[C@@H]3[C@@]1(Cl)C2(Cl)Cl | inactive | inactive
Brc1cccc(-c2ccccc2)c1 | inactive | inactive
CC(C)CON=O | inactive | inactive
C=COCCCl | inactive | inactive
BrCCBr | inactive | inactive

SMILES | Potency [1] | Potency [2]
O=C1CCCO1 | inactive | inactive
CN1[C@@H]2CC[C@H]1CC(OC(=O)c1cc(Cl)cc(Cl)c1)C2 (stereo partly specified) | inactive | inactive
CNC(C)Cc1ccccc1OC (stereo unspecified) | inactive | inactive
COP(=S)(OC)Oc1ccc(S(=O)(=O)N(C)C)cc1 | inactive | inactive
O=C1C(Cl)C(CCl)CN1c1cccc(C(F)(F)F)c1 (stereo unspecified) | inactive | inactive
CCOCCOC(C)=O | inactive | inactive
CCCCOCCOP(=O)(OCCOCCCC)OCCOCCCC | inactive | inactive
ClC(Cl)c1ccccc1 | inactive | inactive
O=S(=O)(O)C(F)(F)C(F)(F)C(F)(F)C(F)(F)C(F)(F)C(F)(F)C(F)(F)C(F)(F)F | inactive | inactive
ClC(Cl)C(Cl)(Cl)Cl | inactive | inactive
C[C@]12CC[C@H]3[C@@H](CCC4=CC(=O)CC[C@@H]43)[C@@H]1CC[C@@H]2OC(=O)CCC1CCCCC1 | inactive | inactive
COC(=O)c1c(C(F)F)nc(C(F)(F)F)c(C2=NCCS2)c1CC(C)C | inactive | inactive
COC[C@H](C)N(C(=O)CCl)c1c(C)csc1C | inactive | inactive
[O-][Cl+]O | inactive | inactive
N#Cc1cccc(C#N)c1 | inactive | inactive
O=C1CCCCC1Cl (stereo unspecified) | inactive | inactive
CCCOC(=O)Cc1ccc(OCC(=O)N(CC)CC)c(OC)c1 | inactive | inactive
CN(C)c1ccc(N=O)cc1 | inactive | inactive
CC(Cl)CCl (stereo unspecified) | inactive | inactive
C[C@]12C=CC3=C4CCC(=O)C=C4CC[C@H]3[C@@H]1CC[C@@H]2O | inactive | inactive

SMILES | Potency [1] | Potency [2]
O=C1NCN(c2ccccc2)C12CCN(CC1COc3ccccc3O1)CC2 (stereo unspecified) | inactive | inactive
c1cc(OCC2CO2)ccc1Cc1ccc(OCC2CO2)cc1 (stereo unspecified) | inactive | inactive
N#CCCCCC#N | inactive | inactive
C/C=C/c1ccc2c(c1)OCO2 | inactive | inactive
BrCBr | inactive | inactive
CN(CCCC(O)c1cccnc1)N=O (stereo unspecified) | inactive | inactive
CCCCCc1cc(O)cc(O)c1 | inactive | inactive
ClC(Br)Br | inactive | inactive
CC(C)CCCCCCOC(=O)c1ccccc1C(=O)OCCCCCCC(C)C | inactive | inactive
CC1Sc2c(C(=O)O)c(=O)c3cc(F)c(N4CCNCC4)cc3n21 (stereo unspecified) | inactive | inactive
C=CCOC(C)=O | inactive | inactive
N#CN=C(N)N | inactive | inactive
c1ccc2cc3c(cc2c1)-c1cccc2cccc-3c12 | inactive | inactive
COc1ccccc1OC | inactive | inactive
Nc1ccc(Cl)cc1C(=O)c1ccccc1 | inactive | inactive
O=C(O)c1c(Cl)ccc2cc(Cl)cnc12 | inactive | inactive
O=S1(=O)OCCO1 | inactive | inactive
Nc1ccc([N+](=O)[O-])cc1N | inactive | inactive
